VACV mCherry inh: inhibitors of vaccinia virus infection (mCherry reporter signal). Vaccinia virus mCherry reporter infection, fluorescence. Potency, µM (doses to about 36.5 µM), without a hit: at the highest dose activity change, negative = inhibition, actives largely listed as inhibitors. actives 0.63% (n = 310,000). AID 720579; calls by dose curve; tested in A549 cells; further: potency means the concentration at half of the fitted maximal effect; nearly all actives have a fitted effect of over 35% in size
HCMV inh: human cytomegalovirus inhibition | HFF cells, HCMV-luciferase reporter, 72 h; active compounds read low | activity change, negative = inhibition, % at 57.5 µM | AID 1259415 | actives 4.5% (n = 410,000); in the data active means activity change below about -60%; inconclusive means no clear call, values can overlap the other calls; inactive means above about -39%
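Human foreskin fibroblasts infected with luciferase-reporter HCMV at MOI 1 PFU/cell, compounds at two doses. Luciferase measured 72 h post infection; normalized to buffer-only basal and Salinomycin (10uM) controls.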
HCV inh: blocks hepatitis C virus; Huh7.5.1 HCVcc-Cre infection, luciferase reporter, 44 h; Potency, µM (top dose mostly 41.8 µM), for inactives: top-dose activity change, negative = inhibition, actives largely listed as inhibitors; actives 3.4% (n = 340,000); AID 651820; active means well fitted inhibition curve with a large enough effect; inconclusive means small, poorly fitted or top-dose-only effect, or another doubt; inactive means no such curve, though single readings can be large or run the other way; further: potency means the concentration at half of the fitted maximal effect
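HCVcc-Cre virus at an moi near 0.5 was added right after compound to cells cultured 4 h from seeding (1,000 cells/well). Luciferase activity was determined 44 h later, 15 min after substrate addition at RT.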
Vaccinia Venus: vaccinia inhibition (Venus reporter); AID 720580; Vaccinia virus Venus reporter expression, fluorescence; actives 0.46% (n = 330,000); Potency, µM (top dose mostly 36.5 µM), for the others: at the top dose activity change, negative = inhibition, most hits filed as inhibitors; calls by dose curve; tested in A549 cells; further: potency means the concentration at half of the fitted maximal effect; nearly all actives have a fitted effect of over 30% in size
LASV entry inh: Lassa virus entry inhibition. Lassa virus pseudotype entry inhibition, cell reporter. Potency, µM (series often up to 37.9 µM), inactives show top-dose activity change, negative = inhibition, hits mostly inhibitors. actives 1.2% (n = 300,000); calls by dose curve; tested in HEK293 cells; further: potency means the concentration at half of the fitted maximal effect; nearly all actives have a fitted effect of over 50% in size
MARV entry inh: Marburg virus entry inhibition | AID 540276 | Potency, µM (highest dose often 37.8 µM), for inactives: at the top dose activity change, negative = inhibition, hits mostly inhibitors | Marburg virus pseudotyped entry inhibition, cell reporter | actives 1.8% (n = 300,000); calls by dose curve; tested in HEK293 cells; further: potency means the concentration at half of the fitted maximal effect
Active calls of the source: *; i = inactive; ? = inconclusive; nt = no result given; [ ] = another dose, or the depositor's remark. Rows were chosen to be rich in hits. Some 7.8% of all compounds tested hit in one or more screens of this group. On the % scale 0 is the no-effect control and ±100 the full control effect.

SMILES	VACV mCherry inh	HCMV inh	HCV inh	Vaccinia Venus	LASV entry inh	MARV entry inh
Cc1ccc(OCC(=O)Nc2nnc(SCc3cc(=O)n4cc(C)ccc4n3)s2)cc1	-15%	-7	nt	-8%	16%[46.1 µM]	nt
CN1CCN(CCCNC(=O)c2ccc(/C=C3\Oc4ccccc4N(Cc4ccccc4F)C3=O)cc2)CC1	nt	-30	14µM*	nt	nt	nt
COc1ccc(C(=O)/C=C/C(=O)N(CC(=O)NC2CCCCC2)Cc2ccccc2OC)c(O)c1	?	-97*	?	-24%	?	?
Cc1cc(NC(=O)C2CCN(S(=O)(=O)c3ccc(Br)s3)CC2)ccc1Br	-16%	-32	nt	-22%	-1%[46.1 µM]	1%[46.1 µM]
CC(/C=C1\SC(=O)N(CCCC(=O)O)C1=O)=C\c1ccccc1	-12%	-89*	37%	3%	0.79µM*	0.5µM*
Cc1ccc(Cl)cc1N1CCN(C(=O)c2ccc(CS(=O)(=O)c3ccccc3C)o2)CC1	0%	-15	nt	3%	-17%[46.1 µM]	?
O=C(/C=C/c1ccc(S(=O)(=O)N2CCOCC2)cc1)NC(=S)NCCCn1ccnc1	-16%	-82*	22µM*	?	?	?
CCOc1ccc(-n2nc(CO)c(C(=O)NCC(c3ccccc3)c3ccccc3)n2)cc1	10%	23	nt	1%	-5%[46.1 µM]	-1%[46.1 µM]
COc1cc([N+](=O)[O-])ccc1NC(=O)CC1SC(=Nc2ccc(F)cc2)N(CCC2=CCCCC2)C1=O (stereo not given)	-9%	-99*	?	1%	3.2µM*	?
Cc1ccc(Nc2c([N+](=O)[O-])ccc3nonc23)c(C)c1	-14%	?	19%	-1%	5%[46.1 µM]	4%[46.1 µM]
CN1CCN(c2ccc(Nc3cc4c(cn3)cc(-c3cccc(F)c3)n4C)cc2)CC1	nt	-21	nt	nt	nt	nt
CC(C)OCCCNC(=O)c1ccc(NC(=O)C2CCCO2)cc1 (stereo not given)	-8%	38	3%	-12%	3%	?
COc1ccc(C2=NCC(C)n3c2c2ccc(C(F)(F)F)cc2[n+]3[O-])cc1 (stereo not given)	nt	3	nt	nt	nt	nt
O=C(Nc1ccc(Br)cc1)c1ccc(F)c(S(=O)(=O)NC2CCCCCC2)c1	?	-98*	nt	-30%[7.34 µM]	?	nt
COC(=O)c1nnn(CC(=O)Nc2cc(F)ccc2F)c1C(=O)OC	1%	-109*	nt	-2%	-1%[46.1 µM]	5%[46.1 µM]
O=C1NC(=O)N(Cc2ccc(F)cc2)C(=O)/C1=C\C=C\c1ccco1	-11%	-97*	?	38%	nt	nt
Cc1nc2c(sc3nc(N4CCOCC4)c4c(c32)CC(C)(C)OC4)c(-c2ccc(Cl)cc2)c1C(=O)O	nt	-26	13µM*	nt	nt	nt
CCN1CCCC1CNC(=O)c1cnn(-c2nccc(-c3cc4ccccc4o3)n2)c1C1CC1 (stereo not given)	-23%	nt	nt	-23%	nt	nt
CCOc1ccc(-c2nc(-c3ccc(OC)cc3)no2)cc1OCC	nt	1	7.9µM*	nt	5%	7%
CCC[C@H]1[C@@H](NS(=O)(=O)c2ccc3ccccc3c2)CC[C@@]23CCCN2C(=O)CCC[C@@H]13	nt	-14	nt	nt	nt	nt
COc1ncnc2c1sc1nc(-c3ccccc3)c3c(c12)CCCC3	nt	?	13%	nt	nt	nt
CCCN1CNc2c(c(=O)[nH]c(=S)n2CCc2cc(Cl)ccc2Cl)C1	-9%	nt	nt	-24%	nt	nt
Cc1ccc(NC(=O)C2CCN(S(=O)(=O)c3ccc4c(c3)NC(=O)CO4)CC2)cc1	-11%	?	?	-20%	-20%[46.1 µM]	-5%[46.1 µM]
COc1cc(OC)c(OC)cc1CNCCSc1nnnn1-c1ccccc1	-1%	-15	nt	-8%	0%[46.1 µM]	6%[46.1 µM]
Cc1cc2ccccc2cn1	-10%	nt	nt	-5%	nt	nt
SMILES	VACV mCherry inh	HCMV inh	HCV inh	Vaccinia Venus	LASV entry inh	MARV entry inh
COc1ccccc1N1CCN(C(CNC(=O)c2ccc3c(c2)OCO3)c2cccnc2)CC1 (stereo not given)	-15%[1.46 µM]	-15	11µM*	?	21%	-29%
CCN(CC)CCCNC(=O)c1cc2c(-c3cccc(OC)c3)nn(C)c2s1	-7%	75	11µM*	-23%	nt	nt
Cc1ccc(S(=O)(=O)ON2C(=O)c3ccccc3C2=O)c(C)c1	-9%	-71*	9%	0%	?	?
O=S(=O)(c1ccc(F)cc1)c1nc(-c2ccccc2F)oc1N1CCCCC1	nt	-29	-5%	nt	-22%	-6%
COc1ccc(NS(=O)(=O)c2ccc3c(c2)CC(C)N3C(=O)C2CCC2)cc1OC (stereo not given)	-24%	-78*	nt	-25%	?	nt
CC(C)CN1CCNC(=O)C1CC(=O)NCCc1ccc(C(F)(F)F)cc1 (stereo not given)	-33%	-101*	-6%	-4%	-9%[46.1 µM]	-10%[46.1 µM]
O=C1C(=O)N(Cc2cccnc2)[C@@H](c2ccccn2)/C1=C(\O)c1ccccc1	nt	nt	nt	nt	nt	13%
Cc1ccc2[nH]c3c(N4CCc5ccccc5C4)ncnc3c2c1	?	-67*	3.5µM*	?	?	6.3µM*
Cn1ccc(C(=O)NCC2CCC3(CCN(Cc4cc(F)cc(F)c4)CC3)O2)n1 (stereo not given)	i	nt	nt	0%	nt	nt
CN(C)c1ccc(/C=C2\C(=O)/C(=C/c3ccc(N(C)C)cc3)c3ccccc32)cc1	-8%	nt	nt	18%	nt	nt
Cc1ccc(C)c(Cn2cc(S(=O)(=O)c3ccc(Cl)cc3)c(=O)c3cc(F)ccc32)c1	-8%	1	nt	-5%	-9%[46.1 µM]	13%[46.1 µM]
CN(CCOc1ccc(-c2ccn(S(=O)(=O)c3ccc(Cl)cc3)n2)cc1)c1ccccn1	nt	-33	1.1µM*	nt	?	-25%
COC(=O)C1=C(C)N(Cc2ccc(C(F)(F)F)cc2)C(=NCC2CC2)NC1c1cccc(Cl)c1 (stereo not given)	nt	-102*	nt	nt	nt	nt
Cc1cccc(N2CCN(C(=O)CC(NC(=O)c3ccccc3)c3ccccc3)CC2C)c1 (stereo not given)	-19%	-66*	-28%	-21%	?	?
O=C(Nc1ccccc1)c1ccc(-c2ccc(Br)cc2)o1	nt	-13	?	nt	?	-103%
CC(=O)OC[C@H]1O[C@H](CC=NOCC[C@@H]2C=C[C@@H](OC(C)=O)[C@@H](COC(C)=O)O2)C=C[C@@H]1OC(C)=O	nt	nt	nt	nt	nt	10%[14.2 µM]
COC(=O)CN1C(=O)COc2ccc(S(=O)(=O)N3CCCCC3)cc21	-21%	74	nt	-6%	nt	nt
CCc1ccc2c(c1)c(=O)c(C(=O)c1ccccc1)cn2CC(=O)Nc1ccc(C)c(Cl)c1	?	-69*	nt	?	-5%[46.1 µM]	1%[46.1 µM]
O=C(CCCl)N1CCN(c2nc(-c3ccccc3)cs2)CC1	nt	?	9%	nt	nt	nt
CC12C=C(C=CCCc3ccco3)C(C)(C1)[C@H](CCc1ccco1)CC2=O (stereo not given in full)	nt	nt	nt	nt	nt	29%[14.2 µM]
CC(=O)Nc1ccc(OCC(O)Cn2c3ccccc3c3ccccc32)c(C)c1 (stereo not given)	?	-61*	?	?	?	-13%
COC(=O)C1=C(C)N(Cc2ccc(C(F)(F)F)cc2)C(=NCc2ccc3c(c2)OCO3)NC1c1cccc(Cl)c1 (stereo not given)	nt	-100*	nt	nt	nt	nt
COC(=O)c1ccc(N2C(=O)Cc3cc(OC)c(OC)cc3C2c2ccc(F)cc2)cc1 (stereo not given)	3%	12	nt	10%	-26%[46.1 µM]	-12%[46.1 µM]
O=C(/C=C/c1c(F)cccc1Cl)c1ccc(O)cc1	nt	-18	11µM*	nt	nt	nt
COCCNC(=O)C1(C)CCN(C(=O)c2cccnc2Oc2ccccc2)C1 (stereo not given)	28µM*	-1	nt	32µM*	nt	nt
CCc1c(C)nc(SCC(N)=O)c(C#N)c1C	-1%	-64*	-14%	-6%	8%	8%
